Read-outs that look alike come from different tables or passages of the source. In all, about 13,000 compounds went through this assay and about 3,200 (25%) showed an effect of 50% or more. This is one part of the list.
Tested on: P. falciparum stage V gametocytes
Design: BacTiter-Glo ATP luminescence viability of purified stage V gametocytes in 384-well plates, per cent inhibition versus DMSO
Conditions: 48 h, 5 µM, inhibitor

In the case of `O=[N+]([O-])c1cccc(CNCC2CCN(CC3CCCCC3)CC2)c1` [TCMDC-139468], the “% Inhibition” value is reported as 9.865%.
With `CCOc1ccc(-c2nonc2NC(=O)c2ccc(F)cc2)cc1OCC` [TCMDC-125209] the “% Inhibition” value was 63.55%.
With `CC(CC(=O)NCC1(c2ccc(F)cc2Cl)CCOCC1)C(=O)c1ccc(Cl)cc1` (stereo not shown) [TCMDC-134256] the “% Inhibition” value was 68.04%.
With `O=C(/C=C/c1ccc(Cl)cc1)NCCCCCN1CCCC(C(=O)Nc2ccc(Cl)cc2)C1` (stereo not drawn) [TCMDC-136117] the “% Inhibition” value was 4.842%.
For `Cc1cc(CNC(c2ccccc2)C2CCC2)cc(C)c1O` (stereo not shown) [TCMDC-134518], the “% Inhibition” value was -25.25%.
With `CCC(=O)Nc1nnc(Cc2ccc(OC)c(OC)c2)s1` [TCMDC-125741] the “% Inhibition” value was -62.68%.
In the case of `OC(CNc1cccc(Cl)c1)Cn1c2ccc(Cl)cc2c2cc(Cl)ccc21` (stereo not shown) [TCMDC-125716], the “% Inhibition” value is reported as 20.85%.
For `COc1ccc(Nc2nccc(N3CCC(NC(=O)C(C)c4ccc(Cl)cc4)CC3)n2)cc1` (stereo not shown) [TCMDC-133633], the “% Inhibition” value was 29.63%.
For `CN(C)CCCOc1ccc(-c2nc(-c3ccc4c(c3)CCC4=NO)c(-c3ccncc3)[nH]2)cc1` [TCMDC-140742], the “% Inhibition” value was 7.087%.
In the case of `NC(=O)c1ccc(-c2ccc3ccnc(N)c3c2)cc1` [TCMDC-133429], the “% Inhibition” value is reported as 50%.
For `Cc1ccc(Cn2ncc(N3CCNCC3)c(Cl)c2=O)cc1NC(=O)Nc1ccc(-c2ccccc2)cc1` [TCMDC-141921], the “% Inhibition” value was 40.54%.
In the case of `Cc1c(C(=O)Nc2cc(Sc3ccc(F)cc3)cc([N+](=O)[O-])c2)sc2ncn(Cc3ccccc3F)c(=O)c12` [TCMDC-125703], the “% Inhibition” value is reported as 1.963%.
For `CN1CCN(c2cc(NC(=O)c3ccc(-c4ccc(C#N)cc4)cc3)ccc2Cl)CC1` [TCMDC-138670], the “% Inhibition” value was -41.42%.
For `O=C(Nc1ccc(CN2CCOCC2)cc1)c1ccc(-c2ccc(Br)cc2)o1` [TCMDC-123781], the “% Inhibition” value was -11.97%.
With `CCOC(=O)c1[nH]c(-c2ccccc2)nc1-n1nc(C)cc1C` [TCMDC-131622] the “% Inhibition” value was -5.185%.
For `O=[N+]([O-])c1ccc(Oc2c(Cl)cc(S(=O)(=O)NC3CCC(CN4CCC(c5c[nH]c6ccccc56)CC4)CC3)cc2Cl)c(Cl)c1` (stereo not drawn) [TCMDC-140165], the “% Inhibition” value was 62.46%.
For `N#CC(c1ccc(Cl)cc1)c1ccc2c(C(F)(F)F)cc(C(F)(F)F)nc2n1` (stereo not shown) [TCMDC-124176], the “% Inhibition” value was 9.763%.
For `FC(F)(F)c1ccc(CSc2ccc3nnc(-c4ccccn4)n3n2)cc1` [TCMDC-125344], the “% Inhibition” value was 51.34%.
For `Cc1ccccc1C1CCN(C2CCC(NC(=O)/C=C/c3cccc(F)c3)CC2)CC1` (stereo not drawn) [TCMDC-133505], the “% Inhibition” value was -47.31%.
With `Cc1cccc2[nH]c(-c3cccc(-c4ccc(NC(=O)Nc5ccc(F)c(F)c5F)cc4)c3)nc12` [TCMDC-133225] the “% Inhibition” value was -8.037%.
With `O=C(/C=C/c1ccc(Cl)c(Cl)c1)NCCCCCN1CCCC(CNC(=O)/C=C/c2ccccc2)C1` (stereo not shown) [TCMDC-139582] the “% Inhibition” value was 30.13%.
For `CN(C)CCN1CCN(Cc2cccc(-c3csc(-c4nc5ccccc5[nH]4)c3)c2)CC1` [TCMDC-133793], the “% Inhibition” value was 29.26%.
`Cn1cccc1C(=O)C(=O)Nc1ccc(-c2ccc(-c3nc4ccc(F)cc4[nH]3)cc2)cc1` [TCMDC-136780] was tested, and the “% Inhibition” value was -3.552%.
In the case of `O=C(NCC1CC1)C1Cc2c([nH]c3ccc(Br)cc23)C2(CCN(CCc3ccccc3)CC2)N1` (stereo not shown) [TCMDC-141180], the “% Inhibition” value is reported as -28.21%.
For `COc1cc(NCC(C)CNCc2cn(Cc3ccccc3)c3ccccc23)nc2ccccc12` (stereo not shown) [TCMDC-140496], the “% Inhibition” value was 91.67%.
In the case of `Cc1cc(CNCC2CCC(CNCCCc3ccccc3)CC2)ccc1O` (stereo not drawn) [TCMDC-140409], the “% Inhibition” value is reported as 40.71%.
With `Cc1cc(Nc2cccc(C(F)(F)F)c2)nc(Nc2cccc(C(F)(F)F)c2)n1` [TCMDC-124213] the “% Inhibition” value was -15.06%.
With `COc1ccc(NC(=O)Nc2ccc(Nc3nc(C)cc(N(C)C)n3)cc2)cc1` [TCMDC-124960] the “% Inhibition” value was 1.588%.
In the case of `N=c1n(Cc2ccc(Cl)cc2)c2ccccc2n1CC(O)c1ccc(Cl)c(Cl)c1` (stereo not shown) [TCMDC-123813], the “% Inhibition” value is reported as 91.34%.
For `CN(Cc1cccc(O)c1)C1CCN(c2cc(NC(=O)c3cccc(F)c3)ccn2)CC1` [TCMDC-134962], the “% Inhibition” value was -30.72%.
With `C/C=C1\CN2CC[C@H]1C[C@H]2[C@H](O)c1ccnc2ccc(OC)cc12` [TCMDC-138275] the “% Inhibition” value (% Inhibition) was 1.908%.
With `O=C(NC1CCC(N2CCC(O)(c3ccc(F)cc3)CC2)CC1)c1cc2ccccc2[nH]1` (stereo not shown) [TCMDC-132887] the “% Inhibition” value was 9.268%.
`O=C(Nc1nc2cc(S(=O)(=O)NCCCN3CCOCC3)ccc2n1CCCn1ccnc1)c1ccc(Cl)cc1` [TCMDC-141624] was tested, and the “% Inhibition” value was 31.25%.
With `O=C(CCc1cnc[nH]1)Nc1cccc(-c2ccc(-c3nc4ccc(F)cc4[nH]3)cc2)c1` [TCMDC-132154] the “% Inhibition” value was 23.15%.
With `COc1ccc(-c2ccccc2CNC2Cc3ccccc3C2)cc1S(=O)(=O)NCCN1CCCC1` [TCMDC-132211] the “% Inhibition” value was 56.67%.
With `O=C(Nc1ccc(C(F)(F)F)cc1)c1ccc(S(=O)(=O)NC2CCN(CC3CCCCC3)C2)cc1` (stereo not shown) [TCMDC-133674] the “% Inhibition” value was -14.42%.
`COc1ccc2ncc(OC)c(CCN3CC[C@@H](NCc4ccc5c(n4)NC(=O)CS5)[C@H](O)C3)c2n1` [TCMDC-134668] was tested, and the “% Inhibition” value was 10.18%.
`CC(C)CCN(Cc1cncn1Cc1cccc(C(F)(F)F)c1)C(=O)c1ccccc1C#N` [TCMDC-132457] was tested, and the “% Inhibition” value was 14.87%.
For `Cc1cccc2[nH]c(-c3cccc(-c4ccc(NC(=O)CN5CCN(C)CC5)cc4)c3)nc12` [TCMDC-136983], the “% Inhibition” value was 81.12%.
For `Cc1cc(S(=O)(=O)N2CCCCC(c3ccc(C(F)(F)F)cc3)=N2)c(Cl)cc1Cl` [TCMDC-134540], the “% Inhibition” value was -43.69%.
For `COc1cc2nc(N(C)CC3COc4ccccc4O3)nc(N)c2cc1OC.Cl` (stereo not shown) [TCMDC-131889], the “% Inhibition” value was -22.31%.
In the case of `C#CCNC(=O)c1ccc(-c2ccnc(Nc3cccc(CCCN4CCOCC4)c3)n2)s1` [TCMDC-136764], the “% Inhibition” value is reported as 20.31%.
With `CC1(C)N=C(N)N=C(N)N1c1cccc(I)c1` [TCMDC-138037] the “% Inhibition” value was -1.195%.

Source: PMC4552634, “A New Set of Chemical Starting Points with Plasmodium falciparum Transmission-Blocking Potential for Antimalarial Drug Discovery” (PLoS ONE, 2015)
